The whole screen tested about 5,500 compounds, of which about 2,000 (36%) were called active. Roughly 18% stayed inconclusive and do not appear here. No stated cut-off is given here; in the data, active means normalized growth mostly below about 0.91 (no sharp cut-off); inconclusive means no clear call, values can overlap the other calls; inactive means mostly above about 0.92. This is one part of the list.
Experiment: chemical genetic growth profiling, strain panel (AID 1159580);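 further: tested at 20 µM; growth read once vehicle control cultures reached saturation at 30 °C; 1 = growth at the plate median or of vehicle wells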
Settings: S. cerevisiae deletion strains, growth OD

Measured: normalized growth

NC1CCN(O)C1=O (stereo not given)
inactive: locus YAL013W, strain DEP1, stronger effect = lower value 1.02 | locus YAL040C, strain CLN3, stronger effect = lower value 1.02 | locus YCL061C, strain MRC1 (second series), stronger effect = lower value 1.02 | locus YDR363W, strain ESC2, stronger effect = lower value 0.986 | locus YER002W, strain NOP16, stronger effect = lower value 1.01 | locus YGR078C, strain PAC10, stronger effect = lower value 1.02 | locus YNL175C, strain NOP13, stronger effect = lower value 1.01 | locus YNL197C, strain WHI3, stronger effect = lower value 0.997 | locus YNL224C, strain SQS1, stronger effect = lower value 1.02 | locus YOR083W, strain WHI5 (second series), stronger effect = lower value 0.985

Reference: PubChem BioAssay AID1159580 (chemical genetic matrix, 2015)
